# MEKK3 PB1 HTS – MEKK3-MEK5 PB1 interaction, increase or decrease; Q99759; bead-based flow cytometry, Alexa488-MEK5 binding to MEKK3; actives lie on both sides; 0 = blocked by unlabeled MEK5, 100 = vehicle; binding response (% of control), % at 10 µM; hit rate 1.4% among 290,000; AID 1529;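 active = binding response more than 3 SD above or below the average of its plate-row segment, actives on both sides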;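 note: Alexa488 bead fluorescence after subtracting the streptavidin-only scavenger bead signal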
# Target sequence (Q99759 whole entry, looked up): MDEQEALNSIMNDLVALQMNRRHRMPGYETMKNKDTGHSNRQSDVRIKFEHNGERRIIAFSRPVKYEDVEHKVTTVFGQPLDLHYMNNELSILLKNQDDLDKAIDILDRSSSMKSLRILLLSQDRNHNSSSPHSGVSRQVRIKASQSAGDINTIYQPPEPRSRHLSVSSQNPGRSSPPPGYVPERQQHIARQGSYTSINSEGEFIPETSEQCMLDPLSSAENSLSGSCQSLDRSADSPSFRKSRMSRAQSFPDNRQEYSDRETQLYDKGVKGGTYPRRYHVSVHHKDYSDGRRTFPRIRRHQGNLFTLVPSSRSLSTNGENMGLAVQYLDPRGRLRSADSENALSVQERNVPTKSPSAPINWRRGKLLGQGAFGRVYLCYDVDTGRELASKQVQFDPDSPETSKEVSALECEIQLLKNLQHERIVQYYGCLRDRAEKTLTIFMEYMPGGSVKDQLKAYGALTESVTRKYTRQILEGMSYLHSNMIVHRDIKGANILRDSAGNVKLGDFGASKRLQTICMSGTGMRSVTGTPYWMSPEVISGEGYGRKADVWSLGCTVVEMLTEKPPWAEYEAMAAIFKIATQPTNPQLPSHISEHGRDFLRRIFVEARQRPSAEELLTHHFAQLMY
# Arbovirus anti – antivirals against arbovirus infection | arbovirus infection cell-based antiviral screen | inhibition, % at 10 µM | hit rate 0.37% among 200,000; in the data active = inhibition above about 30%
# Pf gametocyte – kills late stage P. falciparum gametocytes; P. falciparum stage V gametocytes, ATP luminescence, 24 h; inhibition, % at 10.9 µM; hit rate 0.065% among 150,000; AID 743093;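 active = inhibition above the mean plus 3 SD of compounds within the control limits, set per campaign, cut at about 38% in these data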
# MEKK2mut PB1 HTS – signal of MEK5 binding to mutant human MEKK2 PB1 domain; bead flow cytometry, Alexa488-MEK5 binding to MEKK2 mutant; percent response, % at 10 µM; hit rate 0.35% among 290,000; AID 1530; in the data active = percent response above about 24%, passing the limit was not always enough
# MEKK2wt PB1 HTS – raises or lowers MEK5 binding to wildtype human MEKK2 PB1 domain | Q9Y2U5 | bead flow cytometry, Alexa488-MEK5 binding to MEKK2 WT; actives lie on both sides | binding response (% of control), % at 10 µM | hit rate 1.1% among 290,000 | AID 1531; in the data active = binding response below about 67% or above about 130%
# MEKK2wt confirm – raises or lowers MEK5 binding to wildtype human MEKK2, retest; bead flow cytometry, Alexa488-MEK5 binding to MEKK2 WT; actives lie on both sides; AID 1892; hit rate 2.4% among 5,900; shares compounds with MEKK3 PB1 HTS; binding response (% of control), % at 10 µM; in the data active = binding response below about 16% or above about 210%; inactive = in between
# MEKK2mut confirm – signal of MEK5 binding to mutant human MEKK2, retest; percent response, % at 10 µM; hit rate 2% among 5,900; bead flow cytometry, Alexa488-MEK5 binding to MEKK2 mutant; shares compounds with MEKK3 PB1 HTS; in the data active = percent response mostly above about 71%, no sharp cut-off; inactive = mostly below about 38%;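 note: higher means compound restores mutant binding toward wildtype level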
# MEKK3 confirm – confirmation of inhibitors of MEK5 binding to human MEKK3. shares compounds with MEKK3 PB1 HTS. bead flow cytometry, Alexa488-MEK5 binding to MEKK3; hits give low values. binding response (% of control), % at 10 µM. hit rate 1.8% among 5,900;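 active = binding response below 72% of control, or above a set upper limit, though filed actives all read lower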;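 note: lower values mean stronger disruption of MEK5 binding to MEKK3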
# Numbers stand for hits; 0 = inactive; - = no result given; [ ] = another dose, or the depositor's remark. The list is not random: actives were taken first. Their share in the collection is about 2.4%.
SMILES,MEKK3 PB1 HTS,Arbovirus anti,Pf gametocyte,MEKK2mut PB1 HTS,MEKK2wt PB1 HTS,MEKK2wt confirm,MEKK2mut confirm,MEKK3 confirm
O=C(NNCC(O)COc1ccccc1)c1ccccc1 (centres undefined),138,0,-,0,0,0,0,0
COc1ccc(OC)c(S(=O)(=O)N/N=C\c2c[nH]c3ccccc23)c1,0,-,-,0,0,-,-,-
Cc1ccc(C)c(-c2ccc(=O)n(Cc3cccc(Br)c3)n2)c1,0,-,-,0,0,-,-,-
O=C1OC(c2ccccc2)=C/C1=C\N1CCOCC1,2.0[inhibitor],0,-,0,2.0[inhibitor],0,0,0
CS(=O)(=O)N(CC(=O)NCc1ccc2c(c1)OCO2)C1CCCCC1,136,0,0,0,0,0,0,0
O=CN1CCN(C(=O)c2ccc([N+](=O)[O-])cc2)CC1,0,0,0,0,0,-,-,-
O=C1[C@@H]2[C@@H]3C[C@@H]([C@H]4ON=C(c5ccc(Cl)cc5Cl)[C@@H]34)[C@@H]2C(=O)N1C1CCCCC1,144,0,0,0,0,0,0,0
CCC(=O)N1CCc2cc(Br)cc(S(=O)(=O)NCCN3CCCCC3C)c21 (centres undefined),0,0,-,0,0,-,-,-
COc1ccc(-n2nc(C(=O)NCC(=O)NCCCN3CCCCCC3)c3ccccc3c2=O)cc1Cl,0,0,0,0,149,0,0,0
Cn1nnnc1SCC(=O)N1CCN(S(=O)(=O)c2ccccc2)CC1,0,0,0,0,0,-,-,-
Cc1cc(C)c(C)c(S(=O)(=O)NCCCN2CCCC2=O)c1C,0,-,-,0,0,-,-,-
Cc1ccc2occ(/C=N/NC(=O)c3ccc(O)cc3)c(=O)c2c1,0,-,-,0,0,-,-,-
Cc1cc(=S)nc(-c2ccccn2)[nH]1,57[inhibitor],-,0,0,59[inhibitor],0,0,0
CC(C)N(CCNCC(O)COc1ccc(C(C)(C)c2ccccc2)cc1)C(C)C (centres undefined),0,0,0,0,172,0,0,0
COc1cc(CNC(C)c2ccccc2)cc(Br)c1OCc1ccccc1 (centres undefined),0,-,-,0,192,0,0,0
Cc1ccc(C)c(N(C(=O)c2snc(C(N)=O)c2N)C(C(=O)NCC2CCCO2)c2ccc(C)o2)c1 (centres undefined),0,-,-,0,0,-,-,-
N#Cc1ccsc1NC(=O)CN1CCN(S(=O)(=O)c2ccccc2C(F)(F)F)CC1,55[inhibitor],0,0,0,0,0,0,0
COc1ccc(C(O)Cc2nccn2C)cc1 (centres undefined),-,-,0,-,-,-,-,-
CC(NCC(O)COCCC12CC3CC(CC(C3)C1)C2)c1ccccc1 (centres undefined),0,0,0,0,139.0,0,0,0
Cc1cc(C)cc(Oc2ccc(NC(=O)C3CC=CCC3C(=O)O)cc2)c1 (centres undefined),75[inhibitor],0,0,0,0,0,0,0
C/C(=N\NC(=O)CNC(=O)C(c1ccccc1)c1ccccc1)c1ccc(C(C)(C)C)cc1,162.0,0,0,0,0,0,0,0
CCCc1cc(=O)[nH]c(SCC(=O)NC2CCCc3ccccc32)n1 (centres undefined),0,-,0,0,0,-,-,-
O=C(O)Cc1sc(-c2ccc(Cl)cc2)nc1-c1ccccc1,123.0,0,-,0,0,0,0,0
O=C(/C=C\c1cn(-c2ccccc2)nc1-c1ccccc1)Nc1nccs1,140,0,-,0,0,0,0,0
CCCNC(=O)Cn1c(=O)/c(=C\c2ccc(-c3ccc([N+](=O)[O-])cc3)o2)s/c1=C\C(=O)C(C)(C)C,0,0,-,132,-,0,0,0
SMILES,MEKK3 PB1 HTS,Arbovirus anti,Pf gametocyte,MEKK2mut PB1 HTS,MEKK2wt PB1 HTS,MEKK2wt confirm,MEKK2mut confirm,MEKK3 confirm
C=CCc1cc(Cl)ccc1OCCOCCN(C)C,0,0,0,0,0,-,-,-
CCOC(=O)c1ccc(NC(=O)c2ccccc2[N+](=O)[O-])cc1,0,0,0,0,0,-,-,-
Cc1cc(N/N=C/c2ccccc2Cl)nc(NCc2ccccc2)n1,0,0,-,0,146,0,0,0
COc1cc(OC)c(C2Nc3ccccc3NC3=C2C(=O)CC(C)(C)C3)cc1OC (centres undefined),0,-,-,0,0,-,-,-
CCCc1nc(C)cc(N2CCN(c3ccccc3)CC2)n1,0,-,-,0,0,-,-,-
COC(=O)C1CN(C(=O)COc2ccc(Cl)cc2C)c2ccccc2O1 (centres undefined),0,-,-,0,0,-,-,-
O=S(=O)(/C=C/c1ccccc1)c1ccccc1,126,0,-,0,0,0,0,0
COc1ccccc1N1CCN(CC(=O)Nc2sccc2C#N)CC1,0,0,0,0,0,-,-,-
CCCCNC(=S)NNC(=O)c1ccncc1,35[inhibitor],0,-,0,0,0,0,0
COC(=O)C1=C(C(=O)OC)[C@@H]2N(C)c3ccc(OC)cc3[C@@]23C[C@@H](C(=O)OC)N(C(=O)NC2CCCCC2)C3=N1,2.0[inhibitor],-,0,0,3.0[inhibitor],0,0,0
CN1CCN(C(=O)C23CCC(C)(C(=O)C2Br)C3(C)C)CC1 (centres undefined),135,-,0,0,0,0,0,0
CCCn1ncc(CN2CCC(C(=O)Nc3cccc(-c4cccc(F)c4)c3)CC2)c1C,0,-,-,0,144,0,0,0
O=C(O)C1Nc2ccc(C(F)(F)F)cc2C2OCCC12 (centres undefined),78[inhibitor],-,-,0,0,0,0,0
CCCOc1ccc(OCCN2CCCC(C)C2)cc1 (centres undefined),0,0,-,0,0,-,-,-
Cc1ccc(SCCC(=O)NCc2ccncc2)cc1,0,0,0,0,0,-,-,-
O=C(O)COc1ccccc1/C=N/NC(=O)c1cc2ccccc2cc1O,0,-,0,0,0,-,-,-
CCCCN(C)CCNC(=O)C(=O)c1c(C)[nH]c2ccccc12,75[inhibitor],0,0,0,0,0,0,0
CC(C)(C)c1ccc(NC(=O)Nc2ccc(F)cc2)cc1,130,0,0,0,0,0,0,0
Cc1cc(C)n(-c2nc(NCCN(C)C)c3c4c(sc3n2)CCCC4)n1,0,-,0,0,147,0,0,0
CCc1nnc(NC(=O)CCC(=O)N2CCN(Cc3ccc(OC)c(F)c3)CC2)s1,0,-,-,0,0,-,-,-
Cc1cc(C)c(S(=O)(=O)n2c([N+](=O)[O-])cnc2C)c(C)c1,0,0,-,0,0,-,-,-
O=C1CN(S(=O)(=O)c2cc(C(=O)O)ccc2Cl)c2ccccc2N1,0,-,-,0,0,-,-,-
CCOC(=O)CCNC(=O)N1CCCC(C(=O)c2cc(C)c(OC)c(C)c2)C1 (centres undefined),0,-,0,0,0,-,-,-
CC(C)C(=O)Nc1cccc(-c2csc(-c3ccccc3)n2)c1,139,0,0,0,0,0,0,0
